Compounds without any hit were thinned out: in the full panel of roughly 79,000, 15% have a hit. Rule as the data show it: active = growth inhibition above about 70%; inactive = the rest.
Columns and labels:
[1] = NCI Yeast Anticancer Drug Screen. Data for the rad50 strain (AID 155);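 also: 0% = growth of vehicle-only cultures of the same strain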; conditions: S. cerevisiae rad50 strain growth inhibition; at 50.0 µM; active compounds read high
Procedure, shortened: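 Growth of the mutant yeast was measured after compound exposure and referenced to vehicle-treated cultures.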

[2] = NCI Yeast Anticancer Drug Screen. Data for the mec2-1 strain (AID 157); conditions: S. cerevisiae mec2-1 strain, at 50.0 µM, active compounds read high
Procedure, shortened: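 Compounds were applied to mec2-1 yeast cells. Their growth was then compared with that of vehicle-treated cultures to give growth inhibition.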

[3] = NCI Yeast Anticancer Drug Screen. Data for the sgs1 mgt1 strain (AID 161);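 also: 0% = growth of cultures given vehicle only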; conditions: S. cerevisiae sgs1 mgt1 strain, at 50.0 µM, active compounds read high
Procedure, shortened: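 This yeast growth screen uses a strain with defined DNA-repair lesions; compound-treated growth is compared with vehicle-treated growth.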

[4] = NCI Yeast Anticancer Drug Screen. Data for the cln2 rad14 strain (AID 165);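 also: 0% = growth equal to vehicle treated cultures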; conditions: S. cerevisiae cln2 rad14 strain, at 50.0 µM, active compounds read high
Procedure, shortened: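 Strain: cln2 rad14 yeast, altered in cell cycle control and DNA damage repair. Read-out: growth inhibition vs vehicle.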

[5] = NCI Yeast Anticancer Drug Screen. Data for the bub3 strain (AID 167); conditions: S. cerevisiae bub3 mutant strain, at 50.0 µM, active compounds read high
Procedure, shortened: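 Whole-cell yeast assay. The mutant strain was incubated with compounds, and growth inhibition was determined by comparison with vehicle-treated cells.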

[6] = NCI Yeast Anticancer Drug Screen. Data for the mlh1 rad18 strain (AID 175); conditions: S. cerevisiae mlh1 rad18 strain growth inhibition; at 50.0 µM; active compounds read high
Procedure, shortened: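 A repair-deficient yeast strain is exposed to test compound, and growth is scored relative to vehicle-treated controls.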

Measured: growth inhibition

CCCCCCC#CC(=O)OCCCC
inactive: [1] -9.8% | [2] -14.9% | [3] 6.05% | [4] -20% | [5] -21.5% | [6] -16.4%

O=P(c1ccccc1)(c1ccccc1)C(O)c1ccncc1 (configuration not stated)
inactive: [1] 1.8% | [2] -17.2% | [3] -0.15% | [4] 10.9% | [5] -23% | [6] -10.9%

CSc1ccc(C(=C=C=C(c2ccc(SC)s2)c2ccc(SC)s2)c2ccc(SC)s2)s1
inactive: [1] 38.7% | [2] -19.8% | [3] 2.85% | [4] -24.2% | [5] -31.9% | [6] -2.1%

CC1(O)CC2C(CC1SC1CC3C(CC1(C)O)C3(C)C)C2(C)C (configuration not stated)
inactive: [1] -48.3% | [2] -33.5% | [3] -45.8% | [4] -26.4% | [5] -51.7% | [6] -33%

CC1=NOC(C)(O)/C1=N/O (configuration not stated)
inactive: [1] 6.8% | [2] 1.05% | [3] 17.9% | [4] -2.75% | [5] 9.75% | [6] -21.3%

CC12CCC(=O)C=C1CCC1C2CCC2(C)C1CCC2(O)C(=O)Cn1c(=O)cc[nH]c1=O (configuration not stated)
inactive: [1] 10.3% | [2] 4.65% | [3] 1.5% | [4] 14.7% | [5] -2.7% | [6] 11.5%

NNC(=Nc1ccccc1)SCc1ccccc1
inactive: [1] 3.05% | [2] 0.5% | [3] 23.4% | [4] 7.75% | [5] 20.2% | [6] -30.9%

CCOC(=O)C[C@@]1(C)C(=O)O[C@H](c2ccccc2)N1C(=O)c1ccccc1
inactive: [1] 13.2% | [2] 6.4% | [3] 14.2% | [4] 29.9% | [5] 11.8% | [6] 15.1%

Nc1[nH][nH]c(=O)c1N=Nc1ccccc1
inactive: [1] -7.75% | [2] -8.95% | [3] -1.15% | [4] -6.6% | [5] 8.4% | [6] 5.15%

CCCCCCCc1cc(=O)[nH]c(=S)[nH]1
inactive: [1] 4.05% | [2] -4.9% | [3] 0.5% | [4] -10.8% | [5] 11.3% | [6] -5.4%

Cc1cc2c3c(c1)CCCN3CCC2
inactive: [1] -12.1% | [2] -8.9% | [3] -9.85% | [4] -30.9% | [5] 3.1% | [6] 2.8%

C=CCCCC1CCCNC1=O (configuration not stated)
inactive: [1] 5.05% | [2] 10.2% | [3] -8.2% | [4] 8.1% | [5] 4.05% | [6] 0.45%

O=C1C=CC(=O)N1n1c(-c2ccccc2)n[nH]c1=O
inactive: [1] 4.05% | [2] -15.6% | [3] -16.9% | [4] -2.8% | [5] -8% | [6] -53.6%

O=[N+]([O-])c1ccc(N/N=C/C2CCCCCC2)c([N+](=O)[O-])c1
inactive: [1] 11.4% | [2] 13.6% | [3] -0.75% | [4] -147% | [5] -14.7% | [6] 4%

CCCCCOC(=S)S.[Ag]
inactive: [1] -5.65% | [2] -15.2% | [3] -1.55% | [4] 13.2% | [5] -16.2% | [6] -8.4%

CCOP(=O)(OCC)C(NC(=O)C(C(F)(F)F)C(F)(F)F)c1ccccc1 (configuration not stated)
inactive: [1] 7.85% | [2] 16.2% | [3] 0.05% | [4] 24.4% | [5] 34.1% | [6] -14.1%

O=C(OCCN=c1c2ccccc2ccc2ccccc12)c1cc([N+](=O)[O-])cc([N+](=O)[O-])c1
inactive: [1] 13.1% | [2] 4.75% | [3] 34.3% | [4] 21% | [5] 13.6% | [6] 39.8%

CC(C)C(NC(=O)c1ccccc1C(=O)O)c1ccccc1 (configuration not stated)
inactive: [1] 6.3% | [2] -7.35% | [3] 7.1% | [4] 4.45% | [5] 29.6% | [6] -3.7%

Cc1c[nH]c(=O)n(CC(=O)C2(O)CCC3C4CCC5=CC(=O)CCC5(C)C4CCC32C)c1=O (configuration not stated)
inactive: [1] 5.25% | [2] -4.45% | [3] -10.9% | [4] 13.2% | [5] -0.55% | [6] -1.35%

CC(C(=O)C(=O)Nc1ccc(Cl)cc1)C(=O)c1ccc(Cl)cc1 (configuration not stated)
inactive: [1] 1.25% | [2] -7.15% | [3] -2.85% | [4] -14.9% | [5] 5.15% | [6] -17.3%

CCCCCCCCCCCCCCCCC(=O)O
inactive: [1] -12.9% | [2] -15.8% | [3] -22.6% | [4] -27.8% | [5] 16.8% | [6] -7.85%

O=C(Nc1ccc(Cl)cc1)Nc1nnc(-c2cc([N+](=O)[O-])cc([N+](=O)[O-])c2)o1
inactive: [1] -2.1% | [2] 20.8% | [3] 28.8% | [4] -13.3% | [5] -32.6% | [6] -2.25%

COCC1OCCN1C (configuration not stated)
inactive: [1] 12.7% | [2] 7.75% | [3] -10% | [4] 17.4% | [5] 5.65% | [6] -32.1%

COC1(OC)CC2C(=O)N(Cc3ccccc3)C1C=C2S(=O)(=O)c1ccccc1 (configuration not stated)
inactive: [1] 2.5% | [2] 9.65% | [3] -18.2% | [4] -47.5% | [5] 1.55% | [6] 8.25%

CCOC(=O)CCC(NC(=O)c1ccc(Nc2nc3ccccc3nc2-c2cccs2)cc1)C(=O)OCC (configuration not stated)
inactive: [1] 7.1% | [2] 4.3% | [3] 20.1% | [4] 14.8% | [5] 9.2% | [6] -34.7%

COc1ccccc1N/N=c1\c2nc3ccccc3nc1n(-c1ccccc1C)c(=S)n2-c1ccccn1
inactive: [1] 3.4% | [2] 5.1% | [3] 16.3% | [4] -0.75% | [5] 0.9% | [6] 8.85%

OC1c2ccccc2-c2ccc(NCc3ccc4c(c3)OCO4)cc21 (configuration not stated)
inactive: [1] 48.8% | [2] -11.2% | [3] 17.4% | [4] -5.2% | [5] -4.1% | [6] 19.4%

O=c1cc(NCc2cccc3ccccc23)[nH]c(=O)[nH]1
inactive: [1] 4.45% | [2] 24.1% | [3] -5.25% | [4] -10.1% | [5] -0.75% | [6] -7.1%

COC(=O)N/N=C/c1oc(-c2cccc([N+](=O)[O-])c2)c(-c2cccc([N+](=O)[O-])c2)c1[N+](=O)[O-]
inactive: [1] 19.4% | [2] 30.1% | [3] 16.5% | [4] 22.6% | [5] 21% | [6] 22.6%

O=C1CCCCCCCCCCC1Cc1cc(O)c(CC2CCCCCCCCCCC2=O)cc1O (configuration not stated)
inactive: [1] -1.2% | [2] 3% | [3] -5.95% | [4] -12.9% | [5] -5.8% | [6] -12.8%

CN(C)c1ccc(C(=N)c2ccc(N(C)C)cc2)cc1
inactive: [1] -3.85% | [2] 4.9% | [3] -6% | [4] -35.5% | [5] 5.45% | [6] -0.15%

CCN(C)c1ccccc1
inactive: [1] -5.8% | [2] -27.8% | [3] -3.2% | [4] -31.9% | [5] -6.6% | [6] 11.2%

Nc1nc(N)c2cc(S(=O)(=O)c3ccccc3)ccc2n1
inactive: [1] 26.1% | [2] 8.7% | [3] -8.9% | [4] -4.55% | [5] -26.1% | [6] -40.5%

C[C@H](OCc1ccccc1)C(=O)N1CCS(=O)(=O)N2CCC[C@@H]2C1=O
inactive: [1] 5.05% | [2] -19.1% | [3] -18.2% | [4] 19.4% | [5] -5.9% | [6] -17.9%

CCCCCCCC/C=C/CCCCCCCC(=O)NN(C)C
inactive: [1] -1.4% | [2] -7.6% | [3] -0.5% | [4] -59.2% | [5] -3.95% | [6] -11.3%

CSc1cnc2ccccc2c1Sc1c[nH]c2ccccc2c1=O
inactive: [1] -15% | [2] 3.65% | [3] 1.15% | [4] 11.8% | [5] -8.05% | [6] -12.4%

CC(C)[Si](C#CC[Si](C(C)C)(C(C)C)C(C)C)(C(C)C)C(C)C
inactive: [1] -13.8% | [2] -6% | [3] -17.4% | [4] -17.6% | [5] -20.3% | [6] -9.35%

Reference: PubChem BioAssay (NCI)
